# Assay outcomes: PubChem BioAssay, National Center for Advancing Translational Sciences (NCATS)
# Tau fibril ThT: qHTS for Inhibitors of Tau Fibril Formation, Thioflavin T Binding; hit rate 2.1% among 270,000; Microtubule-associated protein tau (Homo sapiens), P10636; Potency, µM (top dose mostly 57.4 µM), for inactives: at the highest dose activity, negative = inhibition, actives largely listed as inhibitors; recombinant tau K18 P301L, heparin-induced fibrillization, ThT fluorescence; further: potency means the concentration at half of the fitted maximal effect; nearly all actives have a fitted effect of over 55% in size
# Target sequence (P10636 561-689 P618L limits assumed): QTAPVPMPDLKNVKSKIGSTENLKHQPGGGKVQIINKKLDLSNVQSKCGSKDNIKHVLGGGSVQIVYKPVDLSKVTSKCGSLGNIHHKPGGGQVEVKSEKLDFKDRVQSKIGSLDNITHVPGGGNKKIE
#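 K18 P301L tau (15 uM + 0.24 uM Alexa 594-tagged), heparin 20 uM, NaOAc pH 7, 6 h 37 C; ThT 30 uM, 1 h RT, ex 450/em 510 nm.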
# Tau fluor counter: Counterscreen qHTS for Inhibitors of Tau Fibril Formation, Fluorescence Polarization. tau K18 P301L Alexa594 fluorescence, heparin fibrillization. Potency, µM (doses to about 57.7 µM), without a hit: at the top dose activity change, negative = decrease. hit rate 0.93% among 280,000. AID 1463, 2008; further: potency means the concentration at half of the fitted maximal effect; nearly all actives have a fitted effect of over 55% in size
#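 Human tau K18 P301L (15 uM unlabeled, 0.24 uM Alexa 594-labeled) in 100 mM sodium acetate pH 7 with 20 uM heparin, 6 hr at 37 C. ThT 30 uM added, 1 hr ambient; Alexa 594 FP and total fluorescence read at 555/632 nm.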
# Coupling enz: qHTS Assay for Inhibitors of Fructose-1,6-bisphosphate Aldolase from Giardia Lamblia: Coupling assay counterscreen. coupling enzyme system counterscreen, AmpLite Red fluorescence. activity change, negative = inhibition, % at 58.2 µM, hits read low. hit rate 0.67% among 290,000; in the data active means activity change below about -30%
#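 Fluorescence at 525 nm excitation and 598 nm emission measured inhibition of the coupled detection system without aldolase. Compounds (at 57.5 uM final) were preincubated 10 min at room temperature with coupling enzyme reagent before a 20 min substrate/AmpLite Red step.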
# Tau fibril FP: qHTS for Inhibitors of Tau Fibril Formation, Fluorescence Polarization; K18 P301L tau heparin fibrillization, Alexa594 FP, 6 h; Potency, µM (highest dose often 57.7 µM), without a hit: at the highest dose activity, negative = inhibition, usual class: inhibitors; hit rate 0.39% among 280,000; AID 1468, 2008; Microtubule-associated protein tau (Homo sapiens), P10636; further: potency means the concentration at half of the fitted maximal effect; nearly all actives have a fitted effect of over 55% in size
#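 Recombinant K18 P301L […], labeled with Alexa 594 at 0.24 uM over 15 uM unlabeled; heparin inducer 20 uM final; 37 C, 6 hr; FP endpoint.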
# KDM4E inh: qHTS Assay for Inhibitors of Human Jumonji Domain Containing 2E (JMJD2E); hit rate 1.6% among 230,000; Potency, µM (top dose mostly 57.1 µM), for inactives: at the highest dose activity change, negative = inhibition, usual class: inhibitors; JMJD2E catalytic domain, FDH-coupled NADH fluorescence (FDH is formaldehyde dehydrogenase);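 further: potency means the concentration at half of the fitted maximal effect; 0% = wells with enzyme and -100% = buffer wells without enzyme; nearly all actives have a fitted effect of over 50% in size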
# Target sequence (B2RXH2 1-337 limits assumed): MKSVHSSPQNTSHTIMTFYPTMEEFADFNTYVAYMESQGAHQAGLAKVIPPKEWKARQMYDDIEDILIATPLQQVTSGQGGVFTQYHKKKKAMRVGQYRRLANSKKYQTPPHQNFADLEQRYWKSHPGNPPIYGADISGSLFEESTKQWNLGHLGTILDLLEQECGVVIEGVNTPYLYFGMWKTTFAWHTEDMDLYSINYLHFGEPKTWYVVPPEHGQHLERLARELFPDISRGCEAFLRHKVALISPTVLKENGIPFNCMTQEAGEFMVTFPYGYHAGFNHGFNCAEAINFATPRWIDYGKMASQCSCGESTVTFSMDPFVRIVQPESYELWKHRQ
# * hit, by the source's call; ? = inconclusive; . = no result given; [ ] = another dose, or the depositor's remark. The list is not random: actives were taken first. Their share in the collection is about 3%. Unless noted, the call rests on the fitted dose curve; in most records, active means well fitted curve in the direction sought with a large enough effect; inconclusive means small, poorly fitted or top-dose-only effect, or another doubt; inactive means no such curve, though single readings can be large; an effect the other way counts as inactive or inconclusive. Unless noted, on the % scale 0 is the no-effect control and ±100 the full control effect.
SMILES,Tau fibril ThT,Tau fluor counter,Coupling enz,Tau fibril FP,KDM4E inh
O=[N+]([O-])c1cc([N+](=O)[O-])c(N2CCOCC2)cc1NCc1ccccc1,?,-23%,2,-4%,1%
COc1ccc(-c2onc(C)c2C)cc1S(=O)(=O)NCC1CCN(Cc2cc(C)ccc2C)CC1,-10%,-18%,.,1%,.
O=C1C[C@@H](O)[C@@H](O)[C@H]2[C@@H]3C(=O)N(C4CCCCC4)C(=O)[C@@H]3CC[C@H]12,?,?,1,2%[11.6 µM],.
CC(=O)c1ccc2c(c1)Nc1ccccc1S2,?,?,-1,?,1%
Cc1cc(C(=O)NNC(=S)Nc2ccccc2)nn1C,-13%,-6%,1,-2%,8.9µM*
CC(C)Cn1c(=O)c2sccc2n2c(CCCC(=O)NCC(C)c3ccccc3)nnc12 (stereo unspecified),-3%,-10%,.,-1%,.
CCOc1cc(N2CCOCC2)c(OCC)cc1NC1=NCCCCC1,-19%,-14%,-32*,3%,-19%
COc1cc(-c2nc3ccc(C)cn3c2Nc2ccc(Cl)cc2)ccc1O,?,8.9µM*[quencher],.,?,.
COc1cc(/C=C2\CC/C(=C\c3cc(OC)c(OC)c(OC)c3)C2=O)cc(OC)c1OC,-17%,3%,-2,-5%,4%
CCOC(=O)c1sc2nc(C)cc(C)c2c1N,?,-7%,2,6%,?
CC1=NN(C(N)=S)C(=O)C1N=Nc1ccccc1O (stereo unspecified),.,.,1,.,.
COc1ccc(-c2nc(-c3cccs3)c(-c3cccs3)[nH]2)cc1O,13µM*,13µM*[quencher],-1,-2%,?
Cc1ccc2scc(N3CCN(c4ccccc4)CC3)c(=O)c2c1,4µM*,-30%,.,-5%,.
CC1=NN(c2ccccc2)C(=O)/C1=C\c1ccc(Oc2ccc([N+](=O)[O-])cc2[N+](=O)[O-])cc1,14µM*,14µM*[quencher],-16,?,6.3µM*
N#C/C(=C/c1ccc(-c2ccc(S(N)(=O)=O)cc2)o1)c1nc2ccccc2s1,11µM*,?,-2,-4%,1%
Cc1nnc(N2CCCC(C(=O)NCCc3ccc(Cl)cc3)C2)c2nn(-c3ccccc3)c(C)c12 (stereo unspecified),-10%,5%,.,8%,.
COc1cc(/C=N/Nc2ccc([N+](=O)[O-])cc2S(=O)(=O)N2CCOCC2)cc(OC)c1OC,?,?,1,-3%,-1%
CC(=O)Nc1ccc(-c2csc(Nc3cccc(C)n3)n2)cc1,?,20µM*[quencher],-2,8%,-4%
O=S(=O)(Nc1ccccc1O)c1cccc2cccnc12,-8%,-24%,-17,1%,8%
O=Nc1c(-c2cccc([N+](=O)[O-])c2)nc2ncccn12,4µM*,-29%,-13,6.3µM*,?
COc1cccc(/C=N/NC(=O)CNC(=O)COc2ccccc2)c1O,-21%,-17%,5,-6%,8.9µM*
C=CCNC(=O)c1ccc([N+](=O)[O-])c(Cl)c1,6%,3%,0,8%,-3%
O=C(Nc1nc(-c2ccccn2)cs1)c1ccc([N+](=O)[O-])o1,13µM*,?,-3,?,?
Cc1c(C(=O)N2CCCC2)oc2c1-c1nn(CC(=O)NCc3cccc(Br)c3)cc1CC2,?,-25%,.,-6%,.
COc1ccc(-c2nnc3n2N=C(c2ccc(OC)c(OC)c2)CS3)c(OC)c1,.,.,0,.,.
SMILES,Tau fibril ThT,Tau fluor counter,Coupling enz,Tau fibril FP,KDM4E inh
Cc1c(Cl)cccc1NS(=O)(=O)c1ccc2[nH]cc(C(=O)NC3CCCC3)c(=O)c2c1,11%,?,.,14µM*,.
O=C1/C(=C/c2ccc([N+](=O)[O-])cc2)C=C(c2ccccc2)N1c1ccc(O)cc1,5.6µM*,11µM*[quencher],0,-5%,-7%
CC(=O)c1ccc(N=Nc2ccc(C)cc2)cc1,4.5µM*,-25%,2,3%,0%
OCC1OC([S-])[C@H](O)C(O)C1O.[Au+] (stereo partly specified),?,-27%,1,?,?
Cc1ccccc1-c1cc2nccc(-c3cc(Cl)ccc3O)n2n1,9%,4%,.,2%,.
CC(C)c1cnc2c(c1SCC(=O)Nc1ccc(C(N)=O)cc1)c(=O)n(C)c(=O)n2C,-4%,-8%,.,-6%,.
CCc1cc(SC#N)ccc1N,13µM*,-18%,0,?,4%
O=C(Nc1ccc(Br)cc1F)c1cc(S(=O)(=O)NCc2ccc(F)cc2)ccc1F,9%,-1%,.,?,.
COc1ccc(Cl)cc1NC(=O)c1cc2ccc3ccc(C)[nH]c3c2n1,4%,?,.,-17%,.
COC(=O)[C@@H](N)CS,14µM*,-28%,-4,?,?
C=C(C)COc1ccc(-c2ncncc2-c2ccc(Br)cc2)c(O)c1,.,.,0,.,.
Cc1cccc(Cn2c(C)c(CNC3CCCCC3)c(C(=O)O)c2C)c1,-3%,-4%,.,1%,.
COc1ccc(OC)c(CCNC(=O)c2cnn(-c3ccccc3)c2-n2cccc2)c1,?,-21%,.,-5%,.
CCOC(=O)c1c(C)oc2nc(C)nc(N3CCN(c4cccc(C)c4C)CC3)c12,?,-2%,.,-7%,.
O=C(NN=C1CCN(Cc2ccccc2)CC1)c1cc2ccccc2cc1O,13µM*,?,-13,1%,28µM*
COC(=O)c1c(SC)nc2ccccc2c1OCc1ccccc1C,?,-29%,.,?,.
O=C(/C=C/c1ccc(Cl)cc1Cl)n1cccn1,7.9µM*,-7%,-2,?,8%
CCc1ccc(NC(=O)Cn2c(=O)n(CCCCC(=O)NCCc3ccc(Cl)cc3)c(=O)c3ccccc32)cc1,-7%,-17%,.,-17%,.
CCN(CC)c1ccc(C=C2C(=O)OC(c3ccccc3)OC2=O)cc1 (stereo unspecified),6%,1%,1,-16%,-23%
CCCCOc1[nH]c2nc(-c3ccco3)n(Cc3ccco3)c(=N)c2c1C#N,22µM*,?,-1,-11%,?
Cn1c(-c2ccccc2)c(C=O)c2ccccc21,-8%,-9%,5,1%,-33%
Cc1ccc(C)c(N=Cc2cc3c(cc2[N+](=O)[O-])OCO3)c1,?,-18%,-40*,-1%,-1%
O=C(Nc1ccc(Cl)c(-c2nc3ccccc3[nH]2)c1)c1ccc2c(c1)OCO2,?,?,-3,18µM*,51%
